The values below come from PubChem BioAssay AID1509 (The Scripps Research Institute Molecular Screening Center, 2009).

The campaign covered roughly 220,000 compounds. About 770 (0.35%) were called active. Rule as the data show it: active = activation above about 11%; inactive = the rest. Many of the other results were omitted from the sample, so actives are more common in it than they were.

The target of this assay is Sphingosine 1-phosphate receptor 4 (Homo sapiens) (UniProt O95977). The experiment in a line: activators of human S1P4 receptor – cell-based, primary screen (AID 1509).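 Also: 0% = DMSO vehicle and 100% = reference agonist.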 As to conditions: S1P4-expressing cell line, agonist reporter assay; at 4.98 µM; hits give high values. (In general: Reporter assays use an easily measured gene product as a stand-in for the process of interest.)
Chain of Sphingosine 1-phosphate receptor 4 (Homo sapiens) (O95977 whole entry, looked up): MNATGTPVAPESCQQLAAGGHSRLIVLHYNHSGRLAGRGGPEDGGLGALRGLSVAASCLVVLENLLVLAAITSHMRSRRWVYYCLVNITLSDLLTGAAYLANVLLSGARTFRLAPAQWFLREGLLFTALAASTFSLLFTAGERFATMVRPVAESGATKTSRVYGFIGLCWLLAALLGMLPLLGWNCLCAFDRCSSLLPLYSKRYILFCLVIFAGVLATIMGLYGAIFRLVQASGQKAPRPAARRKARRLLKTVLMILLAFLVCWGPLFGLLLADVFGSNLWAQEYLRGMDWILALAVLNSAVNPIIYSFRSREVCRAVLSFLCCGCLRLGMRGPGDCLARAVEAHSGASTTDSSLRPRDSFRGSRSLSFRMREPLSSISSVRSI
As for `CC(C)N(CC#CCC1(O)c2ccccc2-c2ccccc21)C(C)C`, the activation was 16.1% (active).

For the molecule `O=c1[nH]c(CN2CC=C(c3ccccc3)CC2)nc2scc(-c3cccs3)c12`, the activation was 0.84% (inactive).

On to `O=c1[nH]c(=O)n(-c2ccc(F)cc2)c(O)c1C=NCCN1CCCCC1`, for which the activation is 0.64% (inactive).

For `Cc1cccc(-n2c(O)c(C=NC34CN5CN(CN(C5)C3)C4)c(=O)[nH]c2=O)c1`, the activation was -0.41% (inactive).

On to `NCC(O)c1ccc(O)cc1` (stereo not given), for which the activation is 1.71% (inactive).
